Reference: the supplement of paper PMC11732987, “Enantioselective OTUD7B fragment discovery through chemoproteomics screening and high-throughput optimisation” (Communications Chemistry, 2025)

How the values were obtained:
Experiment in all cases: log2 ratio of Biotin-Ahx-Ub-VS probe labelling (fragment/DMSO); higher = less target engagement (more negative = stronger competition), active = hit call of the paper (q ≤ 0.05, log2 ratio ≤ -1)
Conditions in all cases: compound concentration: 200 uM; treatment time: 3 h
USP19 = target: T1, USP19 (UniProt O94966)
T1 sequence (whole entry): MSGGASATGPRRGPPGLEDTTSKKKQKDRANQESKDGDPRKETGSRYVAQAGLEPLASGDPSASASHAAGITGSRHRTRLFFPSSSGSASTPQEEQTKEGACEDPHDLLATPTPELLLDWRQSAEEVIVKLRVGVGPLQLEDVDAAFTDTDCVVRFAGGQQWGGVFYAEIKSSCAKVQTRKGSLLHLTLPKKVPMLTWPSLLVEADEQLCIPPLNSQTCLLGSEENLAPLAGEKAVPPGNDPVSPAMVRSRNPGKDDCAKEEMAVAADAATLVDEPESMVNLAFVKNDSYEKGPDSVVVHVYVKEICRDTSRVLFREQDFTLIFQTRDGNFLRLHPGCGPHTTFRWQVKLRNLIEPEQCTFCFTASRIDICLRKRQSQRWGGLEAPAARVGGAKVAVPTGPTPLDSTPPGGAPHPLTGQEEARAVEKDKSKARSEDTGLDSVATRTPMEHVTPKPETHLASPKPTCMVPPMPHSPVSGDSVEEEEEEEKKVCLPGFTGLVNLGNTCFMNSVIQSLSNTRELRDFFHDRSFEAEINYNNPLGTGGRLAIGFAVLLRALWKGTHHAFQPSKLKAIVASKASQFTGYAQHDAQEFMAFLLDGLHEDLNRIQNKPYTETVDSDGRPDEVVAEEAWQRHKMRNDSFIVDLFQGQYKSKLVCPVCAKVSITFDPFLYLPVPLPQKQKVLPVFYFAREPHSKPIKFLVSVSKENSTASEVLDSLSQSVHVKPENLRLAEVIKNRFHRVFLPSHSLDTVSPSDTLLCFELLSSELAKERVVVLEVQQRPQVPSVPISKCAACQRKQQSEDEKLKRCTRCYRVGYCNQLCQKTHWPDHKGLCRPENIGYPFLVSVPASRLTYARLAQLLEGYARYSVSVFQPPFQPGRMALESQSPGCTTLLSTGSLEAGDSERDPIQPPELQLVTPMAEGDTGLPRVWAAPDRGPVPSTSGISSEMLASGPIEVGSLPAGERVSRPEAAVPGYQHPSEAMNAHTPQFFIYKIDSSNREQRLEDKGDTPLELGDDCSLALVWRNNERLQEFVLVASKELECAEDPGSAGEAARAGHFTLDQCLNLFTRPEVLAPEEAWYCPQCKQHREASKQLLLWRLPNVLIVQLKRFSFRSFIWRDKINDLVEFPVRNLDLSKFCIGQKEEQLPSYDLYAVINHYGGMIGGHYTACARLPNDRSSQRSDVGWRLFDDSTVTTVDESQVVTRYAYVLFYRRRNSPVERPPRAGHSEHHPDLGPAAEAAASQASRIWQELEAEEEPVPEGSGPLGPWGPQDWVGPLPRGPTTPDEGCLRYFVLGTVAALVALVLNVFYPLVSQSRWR
Procedure, shortened: (§1)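 The table lists average log2 ratios of fragment over vehicle, from an unpaired t-test on global-median-normalised Spectronaut label-free quantities. Proteins with ≥2 unique peptides were used. Samples were HEK293T lysate (495 µg) treated in triplicate with fragment at 200 µM or vehicle for 3 h, then with Biotin-Ahx-Ub-VS (0.5 µM final) for 1 h, with labelled DUBs NeutrAvidin-enriched and run by diaPASEF LC-MS/MS.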

USP22 = target: T2, USP22 (UniProt Q9UPT9)
T2 sequence (whole entry): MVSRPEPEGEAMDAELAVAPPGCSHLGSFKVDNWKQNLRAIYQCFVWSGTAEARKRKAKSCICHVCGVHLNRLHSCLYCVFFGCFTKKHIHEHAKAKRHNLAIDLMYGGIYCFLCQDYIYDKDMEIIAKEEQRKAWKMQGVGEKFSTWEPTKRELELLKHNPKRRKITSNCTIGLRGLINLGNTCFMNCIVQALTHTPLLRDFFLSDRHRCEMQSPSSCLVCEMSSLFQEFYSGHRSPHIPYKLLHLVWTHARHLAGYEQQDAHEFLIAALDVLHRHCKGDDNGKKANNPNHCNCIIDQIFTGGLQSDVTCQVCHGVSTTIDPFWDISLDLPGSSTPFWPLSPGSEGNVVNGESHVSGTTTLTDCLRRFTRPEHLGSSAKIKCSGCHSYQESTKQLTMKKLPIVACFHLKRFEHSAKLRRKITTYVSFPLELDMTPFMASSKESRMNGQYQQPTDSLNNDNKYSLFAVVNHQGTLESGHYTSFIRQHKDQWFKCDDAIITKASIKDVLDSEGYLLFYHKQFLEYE
Procedure, shortened: as §1

USP24 = USP24 (UniProt Q9UPU5)
Sequence of USP24 (Q9UPU5 whole entry): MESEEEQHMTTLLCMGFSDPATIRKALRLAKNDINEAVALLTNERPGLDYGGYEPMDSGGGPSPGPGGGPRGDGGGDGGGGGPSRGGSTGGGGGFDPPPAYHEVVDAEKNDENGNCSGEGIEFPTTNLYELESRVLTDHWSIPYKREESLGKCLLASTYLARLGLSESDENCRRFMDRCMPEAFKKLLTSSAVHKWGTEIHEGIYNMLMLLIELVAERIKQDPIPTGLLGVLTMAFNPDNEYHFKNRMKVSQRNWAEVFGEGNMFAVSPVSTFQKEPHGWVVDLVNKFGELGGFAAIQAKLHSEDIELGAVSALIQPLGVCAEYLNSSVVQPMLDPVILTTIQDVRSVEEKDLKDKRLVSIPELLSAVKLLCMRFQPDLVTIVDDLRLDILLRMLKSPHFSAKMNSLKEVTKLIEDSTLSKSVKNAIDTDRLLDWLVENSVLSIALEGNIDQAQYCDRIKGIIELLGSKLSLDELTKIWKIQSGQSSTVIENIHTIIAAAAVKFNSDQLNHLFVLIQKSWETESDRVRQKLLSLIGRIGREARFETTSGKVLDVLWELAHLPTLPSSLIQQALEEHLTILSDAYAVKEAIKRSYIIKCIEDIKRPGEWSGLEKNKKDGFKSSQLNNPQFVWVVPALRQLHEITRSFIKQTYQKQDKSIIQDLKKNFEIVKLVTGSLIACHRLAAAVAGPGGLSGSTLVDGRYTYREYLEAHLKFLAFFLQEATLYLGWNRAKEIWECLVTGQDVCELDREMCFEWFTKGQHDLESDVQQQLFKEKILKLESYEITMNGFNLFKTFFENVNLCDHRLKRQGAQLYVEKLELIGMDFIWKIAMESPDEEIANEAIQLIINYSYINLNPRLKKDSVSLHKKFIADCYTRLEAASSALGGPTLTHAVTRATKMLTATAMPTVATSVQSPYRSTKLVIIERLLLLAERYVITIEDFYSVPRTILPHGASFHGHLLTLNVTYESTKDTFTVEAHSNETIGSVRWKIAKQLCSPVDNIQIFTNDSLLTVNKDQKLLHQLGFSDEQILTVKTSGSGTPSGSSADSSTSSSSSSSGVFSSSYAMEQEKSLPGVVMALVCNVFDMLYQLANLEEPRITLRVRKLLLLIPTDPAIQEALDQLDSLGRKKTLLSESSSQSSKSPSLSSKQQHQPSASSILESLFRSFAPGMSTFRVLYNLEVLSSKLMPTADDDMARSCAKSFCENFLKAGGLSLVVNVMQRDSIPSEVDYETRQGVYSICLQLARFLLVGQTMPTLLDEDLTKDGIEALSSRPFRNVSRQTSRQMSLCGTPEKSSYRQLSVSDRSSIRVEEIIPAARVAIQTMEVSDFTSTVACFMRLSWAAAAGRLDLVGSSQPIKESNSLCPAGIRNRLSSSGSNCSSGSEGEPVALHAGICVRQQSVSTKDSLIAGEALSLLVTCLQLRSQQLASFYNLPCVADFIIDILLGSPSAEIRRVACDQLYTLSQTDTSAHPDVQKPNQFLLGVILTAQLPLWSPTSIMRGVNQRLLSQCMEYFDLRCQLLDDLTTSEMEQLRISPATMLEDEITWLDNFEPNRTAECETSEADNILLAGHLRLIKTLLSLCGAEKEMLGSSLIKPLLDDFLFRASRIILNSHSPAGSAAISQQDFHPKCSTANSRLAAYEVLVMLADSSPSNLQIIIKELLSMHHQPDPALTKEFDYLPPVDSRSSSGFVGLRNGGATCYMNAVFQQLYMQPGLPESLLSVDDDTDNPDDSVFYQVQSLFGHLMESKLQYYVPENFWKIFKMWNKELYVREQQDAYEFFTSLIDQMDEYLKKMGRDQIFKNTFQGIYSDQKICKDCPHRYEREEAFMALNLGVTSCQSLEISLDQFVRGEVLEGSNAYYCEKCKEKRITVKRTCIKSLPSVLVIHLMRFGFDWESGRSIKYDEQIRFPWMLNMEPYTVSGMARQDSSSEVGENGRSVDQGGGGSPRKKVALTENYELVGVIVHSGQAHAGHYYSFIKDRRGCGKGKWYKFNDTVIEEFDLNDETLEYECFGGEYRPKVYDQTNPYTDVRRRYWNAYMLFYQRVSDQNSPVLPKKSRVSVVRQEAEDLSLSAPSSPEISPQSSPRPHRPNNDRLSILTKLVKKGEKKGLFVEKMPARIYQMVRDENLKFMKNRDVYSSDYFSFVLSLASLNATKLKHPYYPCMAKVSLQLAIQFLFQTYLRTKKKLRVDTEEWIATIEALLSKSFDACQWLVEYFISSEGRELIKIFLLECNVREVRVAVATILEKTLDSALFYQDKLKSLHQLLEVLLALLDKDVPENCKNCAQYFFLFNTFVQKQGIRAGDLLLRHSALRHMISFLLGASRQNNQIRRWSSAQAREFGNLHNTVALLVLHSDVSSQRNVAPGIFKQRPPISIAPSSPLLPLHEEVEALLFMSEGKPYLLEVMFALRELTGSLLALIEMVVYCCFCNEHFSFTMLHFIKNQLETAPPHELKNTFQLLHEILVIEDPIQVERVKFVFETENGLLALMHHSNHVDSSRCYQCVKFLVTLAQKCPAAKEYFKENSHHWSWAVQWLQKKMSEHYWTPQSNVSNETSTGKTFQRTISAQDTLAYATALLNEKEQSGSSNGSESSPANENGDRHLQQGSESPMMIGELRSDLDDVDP
Procedure, shortened: as §1

USP25 = target: T3, USP25 (UniProt Q9UHP3)
T3 sequence (whole entry): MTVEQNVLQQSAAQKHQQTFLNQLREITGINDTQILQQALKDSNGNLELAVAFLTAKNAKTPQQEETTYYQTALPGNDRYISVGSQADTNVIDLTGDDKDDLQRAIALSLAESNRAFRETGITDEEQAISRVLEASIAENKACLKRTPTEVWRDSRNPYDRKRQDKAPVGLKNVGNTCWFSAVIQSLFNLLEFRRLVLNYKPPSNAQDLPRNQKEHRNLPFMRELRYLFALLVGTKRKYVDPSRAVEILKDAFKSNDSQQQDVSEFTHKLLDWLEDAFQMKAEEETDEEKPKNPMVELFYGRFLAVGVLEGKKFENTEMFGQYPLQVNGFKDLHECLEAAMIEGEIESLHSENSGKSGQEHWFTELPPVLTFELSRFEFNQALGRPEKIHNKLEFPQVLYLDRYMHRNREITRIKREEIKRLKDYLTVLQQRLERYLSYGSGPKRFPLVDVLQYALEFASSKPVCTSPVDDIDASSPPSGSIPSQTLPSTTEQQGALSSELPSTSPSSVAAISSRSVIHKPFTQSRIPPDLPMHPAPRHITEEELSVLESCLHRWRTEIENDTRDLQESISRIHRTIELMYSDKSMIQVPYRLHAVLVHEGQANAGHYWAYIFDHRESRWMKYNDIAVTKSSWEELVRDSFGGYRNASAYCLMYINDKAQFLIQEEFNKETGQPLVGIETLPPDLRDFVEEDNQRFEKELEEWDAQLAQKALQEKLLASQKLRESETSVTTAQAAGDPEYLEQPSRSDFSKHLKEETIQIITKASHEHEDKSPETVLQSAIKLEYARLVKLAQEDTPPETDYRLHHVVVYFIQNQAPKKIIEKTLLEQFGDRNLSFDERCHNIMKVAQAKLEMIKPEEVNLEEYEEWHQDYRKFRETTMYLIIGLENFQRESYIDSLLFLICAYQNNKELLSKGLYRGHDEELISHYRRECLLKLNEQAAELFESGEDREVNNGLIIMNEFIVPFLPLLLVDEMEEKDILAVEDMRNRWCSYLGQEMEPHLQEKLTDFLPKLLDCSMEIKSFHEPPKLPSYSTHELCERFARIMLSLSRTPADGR
Procedure, shortened: as §1

USP28 = target: T4, USP28 (UniProt Q96RU2)
T4 sequence (whole entry): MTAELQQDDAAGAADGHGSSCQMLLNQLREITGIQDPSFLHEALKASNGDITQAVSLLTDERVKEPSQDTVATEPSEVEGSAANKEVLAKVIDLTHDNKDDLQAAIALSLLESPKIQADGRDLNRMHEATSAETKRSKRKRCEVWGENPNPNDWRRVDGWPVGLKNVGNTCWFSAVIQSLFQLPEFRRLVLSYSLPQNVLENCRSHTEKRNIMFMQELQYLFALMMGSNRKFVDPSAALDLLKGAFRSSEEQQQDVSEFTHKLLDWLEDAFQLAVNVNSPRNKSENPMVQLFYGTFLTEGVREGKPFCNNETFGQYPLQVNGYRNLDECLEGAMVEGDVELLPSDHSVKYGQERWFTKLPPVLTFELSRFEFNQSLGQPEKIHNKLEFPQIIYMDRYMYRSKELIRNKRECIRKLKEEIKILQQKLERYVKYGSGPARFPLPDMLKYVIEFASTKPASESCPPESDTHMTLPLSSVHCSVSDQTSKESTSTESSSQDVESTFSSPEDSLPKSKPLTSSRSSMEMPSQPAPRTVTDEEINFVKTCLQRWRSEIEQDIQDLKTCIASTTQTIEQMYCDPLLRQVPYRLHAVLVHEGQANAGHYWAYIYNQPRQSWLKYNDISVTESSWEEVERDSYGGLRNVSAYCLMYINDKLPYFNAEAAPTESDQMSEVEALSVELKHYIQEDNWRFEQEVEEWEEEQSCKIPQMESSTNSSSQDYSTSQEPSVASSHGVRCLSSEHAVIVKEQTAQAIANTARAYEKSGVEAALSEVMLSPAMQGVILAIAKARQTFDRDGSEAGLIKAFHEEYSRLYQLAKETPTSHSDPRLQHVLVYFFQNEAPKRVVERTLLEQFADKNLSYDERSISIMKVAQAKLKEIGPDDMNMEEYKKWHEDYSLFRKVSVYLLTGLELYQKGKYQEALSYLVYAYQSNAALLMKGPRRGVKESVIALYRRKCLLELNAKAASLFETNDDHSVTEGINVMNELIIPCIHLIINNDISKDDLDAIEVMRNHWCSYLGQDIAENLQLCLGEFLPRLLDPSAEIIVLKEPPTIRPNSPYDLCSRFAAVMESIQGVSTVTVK
Procedure, shortened: as §1

Measured: log2 ratio of Biotin-Ahx-Ub-VS probe labelling

CCc1c[nH]c(CNC(=O)CCl)n1.Cl
inactive: USP19 -0.279 | USP22 -0.0631 | USP24 -0.668 | USP25 -0.182 | USP28 -0.44
